Bioassay records deposited in PubChem by The Scripps Research Institute Molecular Screening Center.
A selection: hits, their analogues and other compounds. The true share with any hit is near 2.3%.
GSTO1 counter: inhibitors of recombinant GSTO1, primary screen, counter-screen for RBBP9 inhibitor project, biochemical, fluorescence polarization | 300,000 compounds, 1.1% hits | Glutathione S-transferase omega-1 (Homo sapiens), P78417 | inhibition, % at 5.96 µM | activity-based probe fluorescence polarization;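 active = inhibition above the campaign mean inhibition plus 3 SD, cut at about 35% in these data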;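 note: 0% = GSTO1-1 with DMSO and 100% = wells lacking GSTO1-1 enzyme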
PAD4 inh: human PAD4 inhibitors, primary screen, biochemical, fluorescence polarization, 1536-well format; Protein-arginine deiminase type-4 (Homo sapiens), Q9UM07; recombinant PAD4, RCA probe fluorescence polarization; inhibition, % at 6.36 µM; 330,000 compounds, 0.41% hits; AID 485272, 2010;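 active = percent inhibition above a cutoff equal to the mean of all tested compounds plus 3 SD, cut at about 15% in these data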;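 note: 0% = PAD4 with RCA probe and DMSO and 100% = probe without PAD4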
Target sequence (Q9UM07 whole entry, looked up): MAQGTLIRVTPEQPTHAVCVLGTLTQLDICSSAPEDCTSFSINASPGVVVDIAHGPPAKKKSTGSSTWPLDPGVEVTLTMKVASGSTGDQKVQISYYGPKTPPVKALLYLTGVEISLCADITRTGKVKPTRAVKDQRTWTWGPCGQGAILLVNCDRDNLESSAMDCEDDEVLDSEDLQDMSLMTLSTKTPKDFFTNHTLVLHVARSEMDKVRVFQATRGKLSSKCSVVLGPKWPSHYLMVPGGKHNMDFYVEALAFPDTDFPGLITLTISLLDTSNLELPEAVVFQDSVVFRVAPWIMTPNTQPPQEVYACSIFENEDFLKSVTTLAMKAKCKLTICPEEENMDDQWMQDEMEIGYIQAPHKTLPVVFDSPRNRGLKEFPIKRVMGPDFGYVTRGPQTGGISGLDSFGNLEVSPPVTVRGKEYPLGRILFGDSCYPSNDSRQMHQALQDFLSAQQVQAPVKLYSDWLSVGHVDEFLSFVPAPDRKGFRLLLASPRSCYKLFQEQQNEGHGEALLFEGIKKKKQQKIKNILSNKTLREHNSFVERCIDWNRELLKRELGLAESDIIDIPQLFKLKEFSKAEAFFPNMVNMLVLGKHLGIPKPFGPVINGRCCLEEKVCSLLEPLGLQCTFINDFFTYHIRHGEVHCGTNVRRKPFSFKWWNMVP
PME-1 primary: PME-1 inhibitors via competitive probe labeling, primary screen, biochemical, fluorescence polarization, FP-Rh probe, HTS. Protein phosphatase methylesterase 1 (Homo sapiens), Q9Y570. recombinant PME-1. inhibition, % at 5.9 µM. 320,000 compounds, 0.53% hits. AID 2130, 2009;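 active = inhibition above the campaign mean of all compounds plus 3 SD, cut at about 26% in these data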;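 note: competitive labeling of PME-1 active site by serine hydrolase directed probe; 0% = PME-1 with DMSO and 100% = wells lacking PME-1 enzyme; inhibitors block probe labeling so polarization falls and inhibition rises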
Fam108B inh: mouse Fam108B serine hydrolase inhibitors, primary screen, counter-screen for RBBP9 inhibitor project, biochemical, fluorescence polarization; recombinant Fam108B, FP-Rh probe fluorescence polarization; 300,000 compounds, 0.33% hits; inhibition, % at 9.51 µM;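 active = inhibition above the screen mean inhibition plus 3 SD, computed separately per campaign, cut at about 18% in these data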;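 note: inhibitors lower polarization as less probe binds the enzyme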
pPAFAH inh: pPAFAH enzyme inhibitors, primary screen, biochemical, fluorescence polarization, human; Platelet-activating factor acetylhydrolase (Homo sapiens), Q13093; 330,000 compounds, 1.5% hits; recombinant pPAFAH, FP-rhodamine probe fluorescence polarization; inhibition, % at 3.39 µM;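 active = inhibition above the mean inhibition across the screen plus 3 SD, cut at about 25% in these data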;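 note: inhibitors block binding of the rhodamine activity-based probe so polarization drops; 0% = enzyme with DMSO and 100% = wells lacking pPAFAH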
Fam108b inh conf: mouse Fam108b serine hydrolase inhibitors, confirmation, counter-screen for RBBP9 inhibitor project, biochemical, fluorescence polarization, triplicate; recombinant Fam108b, FP-Rh probe fluorescence polarization; AID 1978, 2009; shares compounds with Fam108B inh; inhibition, % at 9.51 µM; 930 compounds, 44% hits;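 active = inhibition above a limit from the primary screen, the mean over all compounds plus 3 SD, cut at about 19% in these data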;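 note: 0% = median of active Fam108b wells and 100% = catalytically dead S170A mutant; inhibitors free the probe so polarization falls as inhibition rises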
Fam108b inh: inhibition of mouse Fam108b by HTS hits, late-stage follow-up, biochemical, gel-based ABPP, soluble recombinant form; shares compounds with Fam108B inh; fluorophosphonate probe; 260 compounds, 44% hits; inhibition, % at 20 µM; in the data active = inhibition above about 40%
An asterisk follows results filed as active; nt = no result shown.

SMILES	GSTO1 counter	PAD4 inh	PME-1 primary	Fam108B inh	pPAFAH inh	Fam108b inh conf	others
COc1cc(N=C2C(=O)N3c4c(cccc42)C(C)=CC3(C)C)cc(OC)c1	-3	-9	2	5	14	nt
Cc1cccc(/N=C/c2nc(-c3ccccc3Br)oc2O)n1	-8	3	4	27*	32*	37*
CC(C)NC(=O)c1sc(=S)n2c1[nH]c(=O)c1ccc(C(=O)NCCc3ccc(Cl)cc3)cc12	-15	5	19	1	17	nt
Cc1ccc(S(=O)(=O)N(C)C)cc1NC(=O)c1cc(=O)c2ccccc2o1	6	-4	2	21*	1	33*	Fam108b inh=0
CCC(=O)OCC(=O)N=c1sccn1Cc1ccccc1Cl	5	-1	0	0	2	nt
Cc1noc(C)c1COc1ccc(C(=O)N2CCN(c3ccccc3O)CC2)cc1	nt	0	0	nt	3	nt
CSC1=NSC2=NC(=O)/C(=C\c3coc4ccccc4c3=O)C(=N)N12	-31	-10	18	31*	4	54*	Fam108b inh=5
O=C(Nc1ccc(Nc2ccccc2)cc1)Nc1ccccc1Cl	-5	-5	31*	22*	10	-2
Cn1c(=O)c2c(ncn2CC(=O)N2CCN(S(=O)(=O)c3ccc(F)cc3)CC2)n(C)c1=O	nt	-3	13	nt	3	nt
COc1cccc(NC(=O)CN(C)C(=O)C2CCN(C(=O)c3ccccc3C)CC2)c1	8	0	2	19*	-2	0
O=[N+]([O-])c1ccc(/C=N/Nc2ccnc3cc(Cl)ccc23)o1	-6	-11	18	19*	28*	10
O=C(CN1CCCc2ccccc21)N/N=C/c1c(O)ccc2ccccc12	-6	-2	31*	43*	12	16
Cc1ccc(S(=O)(=O)N=C2C=C(Sc3ncn[nH]3)C(=O)c3ccccc32)c(C)c1	nt	nt	nt	nt	nt	nt	Fam108b inh=95*
COCCN(CCOC)C(=O)c1ccc(NS(=O)(=O)c2ccc3[nH]c(=O)[nH]c3c2)cc1	-5	-3	0	3	-4	nt
Cc1nc2scc(-c3ccc(Cl)cc3)c2c(=O)o1	1	-4	-7	46*	4	79*	Fam108b inh=80*
COc1ccc(C2/C(=C(/O)c3ccc(C)cc3)C(=O)C(=O)N2CCCN2CCOCC2)cc1 (stereo unspecified)	1	-2	-8	-3	7	nt
CSCCC(NS(=O)(=O)c1ccc(Cl)cc1)C(=O)OCC(=O)c1ccc(F)cc1 (stereo unspecified)	2	0	2	-7	9	nt
CCCC#CCN1CCN(C23CC4CC(CC(C4)C2)C3)CC1	1	0	4	18*	5	0
COc1cccc(CNc2ccc(S(N)(=O)=O)cc2)c1OCc1ccccc1F	-3	-3	0	0	2	nt
Cc1nn(Cc2ccccc2)c2c1C(c1ccc(Cl)cc1)C(C#N)=C(N)O2 (stereo unspecified)	19	-3	1	0	1	nt
CCOC(=O)CSc1nc2c(sc(=S)n2-c2ccccc2OC)c(=O)n1Cc1ccco1	-1	-4	26	19*	0	7
CCOC(=O)/C(=N/Nc1ccccc1)c1csc(Nc2ccccc2)n1	3	-5	10	22*	2	-7
Cc1cccnc1Nc1nc(-c2ccc(O)cc2O)cs1	17	-5	23	18*	2	10
CC(C)[C@@]1(c2ccc(Cl)cc2)ON(c2ccccc2C(F)(F)F)C1=O	nt	0	-1	nt	3	nt
O=C(CSc1nnnn1-c1ccccc1)Nc1ncc(Cc2ccccc2Cl)s1	4	-1	3	-5	-2	nt
COc1ccc(-c2cn(CCO)c(-c3ccncc3)n2)cc1	4	-5	3	4	7	nt
